Screens deposited in PubChem BioAssay by National Center for Advancing Translational Sciences (NCATS).
Pf growth 48h: Primary qHTS for delayed death inhibitors of the malarial parasite plastid, 48 hour incubation | P. falciparum luciferase growth in erythrocytes, 48 h | Potency, µM (titrated, usually from 28.7 µM), hits mostly inhibitors | hit rate 5.9% among 310,000 | AID 504832, 2011
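Here the parasites carry a stable luciferase gene and grow inside erythrocytes in Albumax-based RPMI medium with compound for one erythrocytic cycle. Activity is scored as loss of luminescent signal.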
Pf growth 96h: Primary qHTS for delayed death inhibitors of the malarial parasite plastid, 96 hour incubation. P. falciparum luciferase reporter growth, 96 h. AID 504834, 2011. hit rate 6.9% among 320,000. Potency, µM (titrated, usually from 28.7 µM), actives largely listed as inhibitors
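P. falciparum expressing integrated firefly luciferase, in erythrocytes at 2% hematocrit, 0.05% parasitemia, incubated with compounds 96 h at 37 C, 5% CO2. Growth inhibition read as loss of luminescence; two-generation exposure targets delayed-death apicoplast inhibitors.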
Cycloheximide cs: Cycloheximide Counterscreen for Small Molecule Inhibitors of Shiga Toxin; cell reporter, cycloheximide protein synthesis inhibition counterscreen; max response, %; hit rate 12% among 300,000; AID 2314, 2010; in the data active = max response mostly above about 13%, no sharp cut-off; inactive = mostly below about 14%; note: read at 38.3 µM for the half of the compounds with a filed dose
Shiga toxin inh: A qHTS for Small Molecule Inhibitors of Shiga Toxin | inhibition, % at 38.7 µM | Vero cells, Shiga toxin protein synthesis inhibition reporter | hit rate 9.2% among 290,000; in the data active = inhibition mostly above about 28%, no sharp cut-off; inactive = mostly below about 43%
Numbers stand for hits; - = inactive; ? = inconclusive; . = no result shown; [ ] = dose if it differs, or a comment. Rows were chosen to be rich in hits. Some 21% of all compounds tested hit in one or more screens of this group. Unless noted, calls come from the whole dose curve; as a rule, active = well fitted inhibition curve with a large enough effect; inconclusive = small, poorly fitted or top-dose-only effect, or another doubt; inactive = no such curve, though single readings can be large or run the other way.

SMILES | Pf growth 48h | Pf growth 96h | Cycloheximide cs | Shiga toxin inh
S=C(NCc1ccccn1)Nc1ccc(Cl)cc1Cl | - | - | 45 | -
O=C(CN1C(=O)S/C(=C\c2ccccc2)C1=O)NCCCn1ccnc1 | - | ? | - | -
CCN(c1ccc(NC(=O)COC(=O)c2cccs2)cc1)C(C)C | . | - | 38 | -
CCOC(=O)C1=C(c2ccccc2)NC(=S)NC1c1cccc([N+](=O)[O-])c1 (configuration not stated) | - | ? | - | -
COc1ccc2[nH]c(C(=O)O)c(CCC(=O)O)c2c1 | - | ? | - | -
Cc1cc(C)c(C(=O)COC(=O)c2cccnc2Cl)c(C)c1 | - | - | 56.2 | 89.9
CN(Cc1ccccc1)C(=O)c1nc2ccccn2c1CN1CCCC1c1nccs1 (configuration not stated) | 6.57µM | ? | - | -
Fc1ccc(NC(=S)Nc2ccc(Cl)cc2Cl)cc1 | - | - | 22 | -
O=C(OCCNc1ccc(C(F)(F)F)cc1[N+](=O)[O-])c1cc2ccccc2oc1=O | - | - | 18 | -
COc1ccc(Cl)cc1NC(=O)Cn1nnc(C(=O)NCc2ccc3c(c2)OCO3)c1N | - | - | - | -
COc1ccc2c(c1OC)C[N+]1([O-])CCc3cc4c(cc3C1C2)OCO4 (configuration not stated) | ? | 4.1µM | - | -
COC(=O)C1=C(c2ccc(F)cc2F)C[C@@H]2CC[C@H]1N2C(=O)N1CCOCC1 | - | - | . | .
Cc1cc(C)c(OCC(=O)OCC(=O)NCC2CCCCC2)c(C)c1 | - | - | . | .
CC1CC=CC2C1C(=O)N(Cc1ccccc1)C2c1cccc([N+](=O)[O-])c1 (configuration not stated) | . | . | - | -
O=c1nc2n(c3ccccc13)Cc1ccccc1-2 | - | -[5.75 µM] | - | -
COc1cccc(NC(=O)Cn2cnc3sc(C)c(S(=O)(=O)N4CCCCC4)c3c2=O)c1 | ? | . | - | -
Cn1nc(C(F)(F)F)c(-c2ccc(F)cc2)c1NC(=O)Nc1ccc(F)cc1 | 0.83µM | 0.47µM | - | -
CC(C)COP(=O)(OCC(C)C)C(Nc1ccccc1)c1ccccc1 (configuration not stated) | ? | ? | - | -
Brc1ccc(OCc2cn3ccccc3n2)cc1 | - | - | 36 | 73
COC(=O)C1=C[C@@H](C(=O)OC)C2C3=C(C(=O)[C@@]2(C)NC(=O)c2ccccc2)[C@H](C)n2c(=O)n(-c4ccccc4)c(=O)n2[C@@H]3C1 (some centres not stated) | . | . | - | -
Cc1cnn(-c2cc(N/N=C/c3ccccc3)ncn2)c1 | - | - | - | -
Oc1ccc(-c2cn3ccccc3n2)cc1 | - | - | 23 | -
CC(=O)c1sc(NC(=O)CSC(C)C(=O)Nc2cc(C)on2)nc1-c1ccccc1 (configuration not stated) | - | ? | . | .
CCS(=O)(=O)Nc1cccc(-c2nc3cccnc3s2)c1C | - | - | 29.8 | 72.7
c1ccc(-c2cc(-c3ccccc3)on2)cc1 | - | - | 35 | 67
SMILES | Pf growth 48h | Pf growth 96h | Cycloheximide cs | Shiga toxin inh
CC1CC(=O)Nc2ccccc2N1S(=O)(=O)c1ccc(Cl)cc1 (configuration not stated) | - | - | - | -
CCC(=O)NC(c1ccc([N+](=O)[O-])cc1)c1c(O)ccc2ccccc12 (configuration not stated) | 4.1µM | ? | - | -
O=C(OCC(=O)C12CC3CC(CC(C3)C1)C2)c1cccnc1Cl | - | - | 20.1 | -
CCCOc1ccc(C2NC(=S)NC(c3ccccc3)=C2C(=O)Nc2ccc(C)cc2)cc1OC (configuration not stated) | 2.6µM | - | - | -
Nc1nc(-c2ccc(Br)cc2)cs1 | - | - | 20 | 88
Cc1sc2nc(-c3ccco3)oc(=O)c2c1C | - | . | - | -
Cc1cccc(C)c1NC(=O)CN(C)C(=O)CN1C(=O)NC2(CCCC2)C1=O | - | - | . | .
CCOc1ncccc1C(=O)OCC(=O)c1ccc(OC)c(OC)c1 | - | - | - | -
CCCCC(=O)NC(c1ccc([N+](=O)[O-])cc1)c1c(O)ccc2ccccc12 (configuration not stated) | 10µM | - | - | -
Cc1ccc2cccc(OCC(=O)c3cc(C)n(Cc4ccco4)c3C)c2n1 | 13.1µM | ? | 24.9 | -
O=c1nc(Nc2ccc(Br)cc2)sc2ccc([N+](=O)[O-])cc12 | ? | - | - | -
COC(=O)c1ccc(C(=O)OC)c(NC(=O)Nc2ccc3c(c2)OCO3)c1 | - | . | 24.6 | 61.7
Cc1cc(C(=O)N/N=C/c2c(C)nn(-c3ccccc3)c2Cl)n[nH]1 | ? | - | 18 | 49
